Test results as given in PubChem BioAssay AID1224921 (Broad Institute, 2016).
Among all 1,400 compounds or so, about 350 (25%) were called active. Inconclusive results (about 2%) are left out. Only a sample is shown. Results with a measured potency or affinity are listed apart. Values without a mark were called inactive. The rule behind the calls is not given here.

Assay: C. difficile growth inhibition, confirmation, 4-point retest (AID 1224921);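 note: plate controls were DMSO wells for no effect and levofloxacin 16 µg/mL wells for full effect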
Conditions: Clostridioides difficile clinical isolate growth, OD600, 24 h, stronger effect = lower value; at 30 µM unless noted

SMILES | max activity
CCCC(=O)Nc1ccc2c(c1)C(=O)N(C)C[C@H](OC)[C@H](C)CN(Cc1ccc(F)cc1)[C@H](C)CO2 | 22.5%
CC(C)CC#Cc1ccc2c(c1)O[C@H](CN(C)Cc1ccc3c(c1)OCO3)[C@H](C)CN([C@H](C)CO)S2(=O)=O | 43.6%
COc1ccccc1CNC(=O)C[C@@H]1C[C@@H]2c3cc(NC(=O)NC4CCCC4)ccc3O[C@@H]2[C@@H](CO)O1 | -8.98% [at 1.8 µM]
C[C@H](CO)N1C[C@H](C)[C@H](CN(C)C(=O)NC2CCCCC2)Oc2cc(C#Cc3ccc(F)cc3)ccc2S1(=O)=O | 14.3%
COc1cccc(-c2ccc3c(c2)O[C@H](CN(C)Cc2cccnc2)[C@@H](C)CN([C@@H](C)CO)S3(=O)=O)c1 | 21.5%
CO[C@@H]1CN(C)C(=O)c2ccc(NC(=O)NC(C)C)cc2OC[C@@H](C)N(C(=O)NC(C)C)C[C@@H]1C | 16.7%
C[C@H]1CN([C@@H](C)CO)S(=O)(=O)c2ccc(C#CC3CCCC3)cc2O[C@H]1CN(C)C(=O)Cc1ccccc1 | 16.1%
CCCNC(=O)C[C@@H]1CC[C@H]2[C@H](COc3ccc(NC(=O)c4cccc(Cl)c4)cc3C(=O)N2C)O1 | -10.6% [at 8 µM]
C=CCOC(=O)[C@H]1[C@@H]2C(=O)O[C@@H](c3ccccc3)[C@@H](c3ccccc3)N2[C@@H](c2ccc(OCCOC(=O)[C@H]3C[C@H]4C(=O)N5CCC[C@H]5C(=O)N4[C@H]3c3cccc(OCCO)c3)cc2)[C@]12C(=O)Nc1ccccc12 | -23.8% [at 8 µM]
C[C@@H]1CN([C@@H](C)CO)S(=O)(=O)c2ccc(-c3cncnc3)cc2O[C@H]1CN(C)C(=O)CC1CC1 | -11% [at 8 µM]
CN(C)CC(=O)N1[C@H](C#N)[C@@H](c2ccc(/C=C/c3ccccc3)cc2)[C@H]1CO | 19.5%
CO[C@H]1CN(C)C(=O)c2ccc(NC(=O)c3ccccc3F)cc2OC[C@@H](C)N(CC2CC2)C[C@H]1C | 9.45%
CCCNC(=O)Nc1ccc2c(c1)OC[C@@H](C)N(Cc1ccccc1)C[C@@H](C)[C@H](OC)CN(C)C2=O | 40.4%
C[C@H](CO)N1C[C@H](C)[C@@H](CN(C)C(=O)c2ccccc2)OCCCC[C@H](C)Oc2ccc(NC(=O)Nc3cccc4ccccc34)cc2C1=O | 39.2%
CNC[C@@H]1OCCCC[C@@H](C)Oc2ccc(NC(=O)Nc3cccc4ccccc34)cc2C(=O)N([C@H](C)CO)C[C@H]1C | 27.3%
C[C@@H]1CCCCO[C@@H](CN(C)S(=O)(=O)c2ccccc2)[C@@H](C)CN([C@H](C)CO)C(=O)c2cc(NC(=O)Nc3ccc(C(F)(F)F)cc3)ccc2O1 | 12.1% [at 8 µM]
CNC[C@@H]1OCCCC[C@H](C)Oc2ccc(NC(=O)Nc3ccc(C(F)(F)F)cc3)cc2C(=O)N([C@@H](C)CO)C[C@@H]1C | 52.5% [at 8 µM]
CNC[C@H]1OCCCC[C@@H](C)Oc2ccc(NC(=O)Nc3ccc(C(F)(F)F)cc3)cc2C(=O)N([C@@H](C)CO)C[C@H]1C | 33.8% [at 8 µM]

SMILES | max activity
CNC[C@@H]1Oc2ncc(-c3ccc(OC)cc3)cc2C(=O)N([C@@H](C)CO)C[C@@H]1C | 20.8%
COc1cccc(-c2ccc3c(c2)O[C@@H](CN(C)Cc2cccnc2)[C@H](C)CN([C@@H](C)CO)S3(=O)=O)c1 | 12.1%
Cc1ccccc1-c1ccc2c(c1)O[C@H](CN(C)Cc1ccncc1)[C@H](C)CN([C@H](C)CO)S2(=O)=O | 50.8%
CO[C@H]1CN(C)C(=O)c2cc(NS(=O)(=O)c3ccc(Cl)cc3)ccc2OC[C@H](C)N(C(=O)NC(C)C)C[C@@H]1C | -13.3% [at 8 µM]
O=C(C[C@@H]1C[C@@H]2c3cc(NC(=O)Nc4ccc(C(F)(F)F)cc4)ccc3O[C@@H]2[C@H](CO)O1)NC1CCCCC1 | -10.2% [at 0.5 µM]
N#C[C@@H]1[C@@H](c2ccc(/C=C/c3ccccc3)cc2)[C@@H](CO)N1C(=O)C1CC1 | 27%
C[C@@H]1CN([C@@H](C)CO)C(=O)c2c(c3ccccc3n2C)-c2ccccc2CO[C@@H]1CN(C)C(=O)c1ccncc1 | 29.1%
COc1ccc(CN(C)C[C@@H]2OCCCC[C@H](C)Oc3ccc(NC(=O)Nc4ccc5c(c4)OCO5)cc3C(=O)N([C@H](C)CO)C[C@@H]2C)cc1 | 14.8%
CCCC(=O)Nc1ccc2c(c1)OC[C@@H](C)N(C(=O)c1ccccc1F)C[C@@H](C)[C@@H](OC)CN(C)C2=O | 9.79%
Cc1ccccc1-c1ccc2c(c1)O[C@@H](CN(C)Cc1ccncc1)[C@H](C)CN([C@H](C)CO)S2(=O)=O | 48.1%
CCCN(C)C[C@@H]1OCCCC[C@@H](C)Oc2ccc(NC(=O)Nc3ccc(C(F)(F)F)cc3)cc2C(=O)N([C@H](C)CO)C[C@@H]1C | 16.3% [at 8 µM]
CCCN(C)C[C@H]1OCCCC[C@H](C)Oc2ccc(NC(=O)Nc3ccc4c(c3)OCO4)cc2C(=O)N([C@@H](C)CO)C[C@@H]1C | 8.67%
CCCN(C)C[C@H]1OCCCC[C@@H](C)Oc2ccc(NC(=O)Nc3ccc(C(F)(F)F)cc3)cc2C(=O)N([C@H](C)CO)C[C@H]1C | -43.7%
CCCN(C)C[C@H]1OCCCC[C@H](C)Oc2ccc(NC(=O)Nc3ccc(C(F)(F)F)cc3)cc2C(=O)N([C@@H](C)CO)C[C@H]1C | 28.8% [at 8 µM]
CC(C)NC(=O)N[C@@H]1CC[C@H](CC(=O)NCCCN(C)C)O[C@@H]1CO | -13.1%
C[C@@H]1CN([C@H](C)CO)S(=O)(=O)c2ccc(C#CC3CCCC3)cc2O[C@@H]1CN(C)Cc1cccnc1 | 27.7%
CCCC#Cc1ccc2c(c1)O[C@@H](CN(C)Cc1ccncc1)[C@@H](C)CN([C@@H](C)CO)S2(=O)=O | -13.3% [at 8 µM]
